The results in this text go back to PubChem BioAssay (NCATS).

Experiment [1] has as its target Cytochrome P450 2D6 (Homo sapiens) (UniProt P10635). In words: Cytochrome P450 family 2 subfamily D member 6 (CYP2D6) small molecule antagonists: luciferase biochemical (cell-free) qHTS assay (AID 1645840; active means well fitted curve in the direction sought with a large enough effect in the repeat runs; an effect the other way counts as inactive or inconclusive). The following applies: P450-Glo CYP2D6 enzyme, luciferin luminescence, 1 h; series mostly up to 57.4 µM. The procedure, abridged:
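P450-Glo CYP2D6 system: proluciferin substrate converted by enzyme to luciferin, read by luminescence proportional to activity. Enzyme-substrate mix with compound 10 min at room temperature, then NADPH regeneration 1 h before detection reagent.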
In general terms: qHTS replaces the single test concentration by a dilution series.

The target of experiment [2] is Cytochrome P450 2C9 (Homo sapiens) (UniProt P11712). Description: Cytochrome P450 family 2 subfamily C member 9 (CYP2C9) small molecule antagonists: luciferase biochemical (cell-free) qHTS assay (AID 1645842; active means well fitted curve in the direction sought with a large enough effect in the repeat runs; an effect the other way counts as inactive or inconclusive). The settings on record: P450-Glo CYP2C9 enzyme assay, luciferin luminescence; series mostly up to 57.4 µM. In outline:
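P450-Glo CYP2C9 system: proluciferin substrate with enzyme in mix containing 0.4% BSA, 10 min at room temperature, then NADPH regeneration solution added and incubated 1 h at 37C. Detection reagent stopped reaction; luminescence read after 20 min as RLU.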

A short description of experiment [3]: Viability counterscreen for antagonist of constitutive androstane receptor (CAR) against the NCATS DSHEA and TCM libraries (AID 1794837). The following applies: CAR reporter cell line viability counterscreen, qHTS; series mostly up to 40 µM. The procedure, abridged: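 Cell viability, CellTiter-Fluor, Ex/Em 405/540 nm, 1 h at 37C. HepG2-CYP2B6-hCAR, 2,500 cells/well; cpds + CITCO 48 uM final (antagonist mode), 24 h, 37C/5% CO2.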
For orientation: The purpose of a counterscreen is to sort out artefacts and off-target activity.

Experiment [4] deals with Nuclear receptor subfamily 1 group I member 3 (Homo sapiens) (UniProt Q14994). In words: Primary qHTS for agonist of constitutive androstane receptor (CAR) against the NCATS DSHEA and TCM libraries (AID 1794839). The settings on record: CAR agonist reporter cells, qHTS luminescence; Potency: CAR antagonist co-added at 0.75 µM unless noted; series mostly up to 40 µM. The procedure, abridged: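 Luminescence from ONE-Glo luciferase was the agonist read-out in HepG2-CYP2B6-hCAR cells exposed 24 h to test substances. Wells also held the CAR antagonist PK11195 at 0.75 µM final. Viability was by CellTiter-Fluor fluorescence.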

A short description of experiment [5]: HepG2 viability counterscreen (readout 2: ATP content) against the NCATS DSHEA and TCM libraries (AID 1794840). The following applies: ATP content luminescence; series mostly up to 27.3 µM. In outline: (§1)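 1,000 HepG2 cells/well, 4 h attach; compounds ~24 h, 37C/5% CO2. Readout 1: GF-AFC 25 uM final, 30 min, fluorescence 380/510 nm. Readout 2: CellTiter-Glo, 30 min RT, luminescence.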

Experiment [6] is described as follows: HepG2 viability counterscreen (readout 1: protease activity) against the NCATS DSHEA and TCM libraries (AID 1794841). The following applies: qHTS concentration series; series mostly up to 27.3 µM. The procedure, abridged: as §1
The nature of experiment [7]: KB-3-1 P-gp reporter qHTS against the NCATS DSHEA and TCM libraries (AID 1919975). The following applies: KB-3-1 parental cells, CellTiter-Glo luminescence viability, 72 h; series mostly up to 26.1 µM. In outline:
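CellTiter-Glo luminescence viability readout; KB-3-1 parental cells, 500/well, attached ~4 h, then compound for ~72 h, 37C, 5% CO2. Bortezomib intraplate control.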

Experiment [8] deals with Cytochrome P450 1A2 (Homo sapiens) (UniProt P05177). In words: qHTS for inhibitors of CYPIA2 against the NCATS DSHEA and TCM libraries (AID 1919976). The following applies: recombinant CYP1A2 enzyme activity, luminescence; series mostly up to 37 µM. The procedure, abridged: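 Enzyme and pro-luciferin substrate, or substrate alone as no-enzyme background, are pre-incubated with test samples for 15 min at room temperature. NADPH regeneration system (1x final) initiates a 30-45 min dark reaction; luciferase detection reagent follows before luminescence reading.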

Experiment [9] in a line: qHTS Counterscreen for compound interference against the NCATS DSHEA and TCM libraries (AID 1919978). The settings on record: firefly luciferase detection reagent interference, luminescence. The procedure, abridged:
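Luminescence counterscreen for detection-kit interference: compounds at 19.5 nM–39.8 uM final, 15 min RT with 1 uM D-luciferin or buffer only; detection reagent added, 30 min RT, then read.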

Experiment [10] deals with Nuclear receptor subfamily 1 group I member 2 (Homo sapiens) (UniProt O75469). In words: Dual reporter qHTS for antagonist of Pregnane X Receptor (hPXR) against the NCATS DSHEA and TCM libraries: Luminescence Readout (AID 1920060). The following applies: hPXR dual reporter cells, luciferase luminescence, antagonist mode; series mostly up to 40 µM. The procedure, abridged: (§2)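 In antagonist mode, 2 uM rifampicin was added to hPXR-Luc HepG2 cells alongside test substances, incubated 24 h at 37 C; luminescence gave reporter activity, and CellTiter-Fluor fluorescence (405/540 nm) gave viability.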

Experiment [11] in a line: Dual reporter qHTS for antagonist of Pregnane X Receptor (hPXR) against the NCATS DSHEA and TCM libraries: Fluorescence Readout (AID 1920061). The following applies: PXR dual reporter cells, antagonist mode; series mostly up to 40 µM. The procedure, abridged:
as §2

A short description of experiment [12]: Confirmatory qHTS for VERO E6 Cytotoxicity Assay: Counterscreen for SARS-CoV-2 CPE Assay (AID 1508605; calls by dose curve). The settings on record: cell viability luminescence; series mostly up to 20 µM.
A short description of experiment [13]: Primary qHTS for Huh7 cytotoxicity: counterscreen for inhibitors of MERS-S pseudotyped particle cell entry (AID 1479147; calls by dose curve). The following applies: cell viability read-out; outcome: at 57.1 µM (top of the series) unless noted; series mostly up to 57.1 µM.
Experiment [14] is described as follows: Primary qHTS for Vero E6 cytotoxicity: counterscreen for inhibitors of SARS-S pseudo-typed particle cell entry (AID 1479150; calls by dose curve). The following applies: cell viability; outcome: at 57.1 µM (top of the series) unless noted; series mostly up to 57.1 µM.
Experiment [15] is described as follows: Validation of Assay for Modulators of Lamin A Splicing (AID 1459; active means well fitted curve in the direction sought with a large enough effect in the signal ratio; the % refers to the signal ratio). The settings on record: Lamin A splicing dual RFP/GFP fluorescence reporter; series mostly up to 9.22 µM. In outline:
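Readout: ratio of GFP (500-530 nm) to RFP (575-640 nm) total object intensity by 488 nm laser-scanning cytometry after 48 hrs. Cells were HeLa S3 clones carrying lamin A-EGFP minigene plus DsRed2 viability reporter; vehicle 0.5% DMSO final.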

The target of experiment [16] is DNA repair nuclease/redox regulator APEX1 (Homo sapiens) (UniProt P27695). In words: qHTS Validation Assay for Inhibitors of the Human Apurinic/apyrimidinic Endonuclease 1 (APE1) (AID 1705). The settings on record: purified APE1 endonuclease activity, fluorescence, titration; series mostly up to 57.1 µM. The procedure, abridged: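 Read-out: TAMRA fluorescence (525 nm ex, 598 nm em) from cleavage of a quenched THF abasic-site duplex, 50 nM final; activity taken as intensity change between third and first of three reads 60 s apart.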

A short description of experiment [17]: Counterscreen for APE1 Inhibitors: Fluorescent Dye Displacement Validation Assay (AID 1707). The following applies: fluorescent dye displacement from DNA; series mostly up to 57.1 µM. In outline:
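Counterscreen flags promiscuous DNA binders: compounds displacing ThO from duplex DNA (abasic THF site, 50 nM) reduce 540 nm emission (480 nm excitation). ThO 250 nM final; Tris-HCl pH 7.5 with NaCl, MgCl2 and Tween-20.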

Experiment [18] concerns the target Endonuclease 4 (Escherichia coli (strain K12)) (UniProt P0A6C1). Description: Counterscreen for APE1 Inhibitors: qHTS Validation Assay for Inhibitors of Endonuclease IV (AID 1708). The settings on record: E. coli endonuclease IV, DNA cleavage fluorescence; series mostly up to 57.1 µM. The procedure, abridged: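 Incision of a double-stranded 50 nM TAMRA/BHQ-2 abasic substrate was followed kinetically (525/598 nm, reads every 60 s) after 15 min enzyme–compound preincubation with 2 nM EndoIV in pH 7.5 Tris buffer with MgCl2, DTT and Tween-20; concentration-response format.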

Experiment [19] can be described thus: qHTS for differential inhibitors of proliferation of Plasmodium falciparum line GB4 (AID 1816). The following applies: Potency: Plasmodium falciparum GB4 proliferation inhibition; series mostly up to 28.7 µM.
The nature of experiment [20]: qHTS for differential inhibitors of proliferation of Plasmodium falciparum line 3D7 (AID 1876). The settings on record: P. falciparum 3D7 proliferation inhibition; series mostly up to 28.7 µM.

Unmarked numbers belong to inactive results. Inconclusive results are not listed. Calls of active or inactive are those of the source. Unless noted, the call rests on the fitted dose curve; in most records, active means well fitted curve in the direction sought with a large enough effect; inconclusive means small, poorly fitted or top-dose-only effect, or another doubt; inactive means no such curve, though single readings can be large; an effect the other way counts as inactive or inconclusive.

Chain of Cytochrome P450 1A2 (Homo sapiens) (P05177 whole entry, looked up): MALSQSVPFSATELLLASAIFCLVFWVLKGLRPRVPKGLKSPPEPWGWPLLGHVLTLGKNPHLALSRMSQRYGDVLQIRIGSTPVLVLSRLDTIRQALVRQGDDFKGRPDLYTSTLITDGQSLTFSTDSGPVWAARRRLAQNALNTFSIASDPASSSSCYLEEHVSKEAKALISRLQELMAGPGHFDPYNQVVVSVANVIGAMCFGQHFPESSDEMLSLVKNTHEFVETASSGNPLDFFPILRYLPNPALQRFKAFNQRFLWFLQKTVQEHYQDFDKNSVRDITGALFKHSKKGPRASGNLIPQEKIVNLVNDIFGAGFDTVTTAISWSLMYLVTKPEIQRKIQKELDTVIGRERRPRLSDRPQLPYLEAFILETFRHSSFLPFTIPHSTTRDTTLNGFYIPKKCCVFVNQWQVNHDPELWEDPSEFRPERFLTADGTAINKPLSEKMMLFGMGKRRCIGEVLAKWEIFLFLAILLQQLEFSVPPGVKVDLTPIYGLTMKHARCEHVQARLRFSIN
Chain of Cytochrome P450 2D6 (Homo sapiens) (P10635 whole entry, looked up): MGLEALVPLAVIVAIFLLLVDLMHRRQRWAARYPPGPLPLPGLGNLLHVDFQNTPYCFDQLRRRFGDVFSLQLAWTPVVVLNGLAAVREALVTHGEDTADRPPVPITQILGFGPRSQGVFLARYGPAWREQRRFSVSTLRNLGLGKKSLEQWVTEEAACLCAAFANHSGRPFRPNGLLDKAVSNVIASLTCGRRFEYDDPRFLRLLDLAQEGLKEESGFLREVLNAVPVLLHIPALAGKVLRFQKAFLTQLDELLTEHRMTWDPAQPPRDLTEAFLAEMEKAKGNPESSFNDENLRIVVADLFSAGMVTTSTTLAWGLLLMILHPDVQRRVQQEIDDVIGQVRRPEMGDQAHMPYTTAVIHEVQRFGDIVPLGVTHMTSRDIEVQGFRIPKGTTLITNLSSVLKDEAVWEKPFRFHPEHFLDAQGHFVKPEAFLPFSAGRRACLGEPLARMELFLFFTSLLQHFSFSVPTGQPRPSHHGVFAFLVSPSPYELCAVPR
Chain of Cytochrome P450 2C9 (Homo sapiens) (P11712 whole entry, looked up): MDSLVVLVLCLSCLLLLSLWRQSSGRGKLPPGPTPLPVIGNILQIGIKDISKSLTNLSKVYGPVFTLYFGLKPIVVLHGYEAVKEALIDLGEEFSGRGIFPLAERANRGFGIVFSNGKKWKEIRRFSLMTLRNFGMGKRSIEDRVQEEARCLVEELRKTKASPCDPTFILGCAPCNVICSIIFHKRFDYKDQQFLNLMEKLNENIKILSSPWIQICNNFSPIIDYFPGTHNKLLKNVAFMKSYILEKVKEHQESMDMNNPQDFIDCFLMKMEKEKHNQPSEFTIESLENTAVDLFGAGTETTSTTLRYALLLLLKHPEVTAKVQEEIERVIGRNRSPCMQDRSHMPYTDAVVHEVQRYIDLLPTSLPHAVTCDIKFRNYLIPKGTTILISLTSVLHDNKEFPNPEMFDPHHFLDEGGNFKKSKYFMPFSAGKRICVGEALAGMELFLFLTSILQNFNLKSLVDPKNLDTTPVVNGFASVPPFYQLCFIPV
Chain of Nuclear receptor subfamily 1 group I member 2 (Homo sapiens) (O75469 whole entry, looked up): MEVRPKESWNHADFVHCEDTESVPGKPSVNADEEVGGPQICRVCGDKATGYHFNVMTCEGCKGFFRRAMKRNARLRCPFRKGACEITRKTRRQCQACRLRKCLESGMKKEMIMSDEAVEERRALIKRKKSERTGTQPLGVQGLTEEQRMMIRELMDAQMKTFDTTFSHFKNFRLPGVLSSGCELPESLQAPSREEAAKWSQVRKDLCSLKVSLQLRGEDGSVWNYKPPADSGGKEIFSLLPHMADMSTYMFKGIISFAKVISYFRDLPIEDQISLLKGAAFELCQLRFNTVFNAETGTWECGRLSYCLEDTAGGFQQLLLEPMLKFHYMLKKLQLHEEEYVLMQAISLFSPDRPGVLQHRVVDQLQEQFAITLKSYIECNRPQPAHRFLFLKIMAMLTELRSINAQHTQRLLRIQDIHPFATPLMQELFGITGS
Chain of DNA repair nuclease/redox regulator APEX1 (Homo sapiens) (P27695 whole entry, looked up): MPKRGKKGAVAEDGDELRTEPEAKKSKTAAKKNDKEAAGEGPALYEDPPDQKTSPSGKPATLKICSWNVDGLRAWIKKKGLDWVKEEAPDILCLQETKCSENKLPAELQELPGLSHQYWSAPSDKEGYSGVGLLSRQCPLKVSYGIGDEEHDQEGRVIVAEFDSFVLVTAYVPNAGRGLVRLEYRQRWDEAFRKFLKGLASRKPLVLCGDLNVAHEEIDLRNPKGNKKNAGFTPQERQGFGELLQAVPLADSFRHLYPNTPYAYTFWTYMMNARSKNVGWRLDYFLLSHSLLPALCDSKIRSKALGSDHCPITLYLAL
Chain of Nuclear receptor subfamily 1 group I member 3 (Homo sapiens) (Q14994 whole entry, looked up): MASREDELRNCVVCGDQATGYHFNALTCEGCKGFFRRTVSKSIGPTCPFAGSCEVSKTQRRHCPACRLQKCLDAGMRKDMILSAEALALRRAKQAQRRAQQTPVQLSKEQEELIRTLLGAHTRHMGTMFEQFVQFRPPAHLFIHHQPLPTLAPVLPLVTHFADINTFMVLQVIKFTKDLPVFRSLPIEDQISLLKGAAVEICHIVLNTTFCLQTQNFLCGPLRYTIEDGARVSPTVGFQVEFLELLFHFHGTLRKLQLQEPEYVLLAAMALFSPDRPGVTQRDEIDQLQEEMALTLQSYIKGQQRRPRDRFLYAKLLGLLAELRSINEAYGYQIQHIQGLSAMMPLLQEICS

As to `N#CC(O[C@@H]1O[C@H](CO[C@@H]2O[C@H](CO)[C@@H](O)[C@H](O)[C@H]2O)[C@@H](O)[C@H](O)[C@H]1O)c1ccccc1` (stereo not given in full), the Potency entry in experiment [1], in experiment [2], in [4] and in experiment [8] was “inactive” throughout. Further, the compound was classed as inactive in experiment [3], in [5], in experiment [6], in experiment [7], in [10] and in [11]. In [9], the max response was -0.601%.
`CCCCCCC(C)(C)c1cc(O)c2c(c1)OC(C)(C)C1CC=C(CO)C[C@H]21` (stereo not given in full): the Potency entry in experiment [12] is “inactive”.
As to `C[C@@H](C1CC[C@@]2(O)C3=CC(=O)[C@@H]4C[C@@H](O)[C@@H](O)C[C@]4(C)[C@H]3CC[C@]12C)[C@H](O)CCC(C)(C)O` (stereo not given in full), the Potency entry in experiment [1] and in [2] was “inactive” in each case.
In the case of `Cc1c(N)nc([C@H](CC(N)=O)NC[C@@H](N)C(N)=O)nc1C(=O)N[C@H](C(=O)N[C@@H](C)[C@H](O)[C@@H](C)C(=O)N[C@@H](C(=O)NCCc1nc(-c2nc(C(=O)NCCC[S+](C)C)cs2)cs1)[C@@H](C)O)C(O[C@H]1O[C@H](CO)[C@H](O)[C@@H](O)[C@H]1O[C@H]1O[C@H](CO)[C@@H](O)[C@H](OC(N)=O)[C@@H]1O)c1cnc[nH]1` (stereo not given in full), the Potency entry in experiment [13] and in [14] was “inactive” in each case.
For the compound `COC(=O)[C@@]12OC[C@]34[C@H]([C@@H](O)[C@@H]1O)[C@@]1(C)CC(=O)C(O)=C(C)[C@@H]1C[C@H]3OC(=O)[C@H](OC(=O)/C=C(\C)C(C)C)[C@@H]24`, in [12], the Potency is 0.127 µM (active).
With `C=C(C)[C@@H]1CCC(C)=C[C@H]1c1c(O)cc(CCCCC)cc1O`, the Potency result in [13] and in experiment [14] was “inactive” throughout. Also, the compound was called inactive in experiment [3], in [5], in experiment [6], in experiment [7], in [10] and in experiment [11]. Also, the figures for the Potency in experiment [4] and in experiment [8] were 31.6 µM [setting not given] (active) and 11.2 µM (active), respectively. In experiment [9], the max response was 0.918%.
With `C[C@]12CC[C@H]3[C@@H](CCC4C[C@H](O)CC[C@@]43C)[C@@H]1CC[C@@H]2O` (stereo not given in full), the compound was classed as inactive in experiment [15] and in [17]. In addition, the Potency result in experiment [16], in experiment [18], in experiment [19] and in [20] was “inactive” throughout.
On to `NCC#Cc1ccccc1`, for which the outcome in experiment [15] and in experiment [17] was inactive. Further, the Potency result in experiment [16], in experiment [18], in experiment [19] and in [20] was “inactive” in each case.
